Laboratory results from paper PMC7862700, “An all-to-all approach to the identification of sequence-specific readers for epigenetic DNA modifications on cytosine”.

Tests used:
Test in all cases: DAPPL (digital affinity profiling via proximity ligation, sequencing); 10 mM Tris-HCl pH 7.5, 50 mM NaCl, 1 mM DTT, 4% glycerol, room temperature, 30 min; GST-TFs on glutathione beads, 16-mer random dsDNA library, 0.1% formaldehyde crosslink after washing; high values mean tight binding
FLI1 = target: T1, FLI1 (Homo sapiens, UniProt Q01543 1-452); details: protein: recombinant; tags: N-terminal GST; dsDNA, one strand shown
T1 sequence: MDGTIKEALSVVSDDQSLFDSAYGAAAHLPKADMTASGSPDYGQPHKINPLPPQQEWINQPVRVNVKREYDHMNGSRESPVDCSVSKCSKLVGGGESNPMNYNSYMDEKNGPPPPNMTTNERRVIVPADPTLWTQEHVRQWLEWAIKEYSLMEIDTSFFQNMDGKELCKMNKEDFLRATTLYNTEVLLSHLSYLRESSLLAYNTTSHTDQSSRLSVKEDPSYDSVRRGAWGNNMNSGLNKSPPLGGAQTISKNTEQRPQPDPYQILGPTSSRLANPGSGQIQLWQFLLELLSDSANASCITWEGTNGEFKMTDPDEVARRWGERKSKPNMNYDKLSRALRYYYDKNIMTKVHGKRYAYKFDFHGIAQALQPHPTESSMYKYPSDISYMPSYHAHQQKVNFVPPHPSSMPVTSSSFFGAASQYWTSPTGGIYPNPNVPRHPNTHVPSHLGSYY
Summary of the method: (§1)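 After expression in yeast as GST fusions, human transcription factors were bound to glutathione beads, DNA-barcoded and mixed with a tag-only sample. The pools were incubated with 200 nmole of a 16-mer random double-stranded DNA library in Tris/NaCl/DTT/glycerol buffer (30 min, room temperature), washed and crosslinked with 0.1% formaldehyde. Proximity ligation with BsaI/T4 ligase ran for 1 h at 37 °C, before PCR amplification and sequencing on an Illumina NextSeq500. Binding signal is a hexamer's read frequency for a factor divided by its frequency for the tag-only sample.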

ELK1 = target: T2, ELK1 (Homo sapiens, UniProt P19419 1-428); details: protein: recombinant; tags: N-terminal GST; dsDNA, one strand shown
T2 sequence: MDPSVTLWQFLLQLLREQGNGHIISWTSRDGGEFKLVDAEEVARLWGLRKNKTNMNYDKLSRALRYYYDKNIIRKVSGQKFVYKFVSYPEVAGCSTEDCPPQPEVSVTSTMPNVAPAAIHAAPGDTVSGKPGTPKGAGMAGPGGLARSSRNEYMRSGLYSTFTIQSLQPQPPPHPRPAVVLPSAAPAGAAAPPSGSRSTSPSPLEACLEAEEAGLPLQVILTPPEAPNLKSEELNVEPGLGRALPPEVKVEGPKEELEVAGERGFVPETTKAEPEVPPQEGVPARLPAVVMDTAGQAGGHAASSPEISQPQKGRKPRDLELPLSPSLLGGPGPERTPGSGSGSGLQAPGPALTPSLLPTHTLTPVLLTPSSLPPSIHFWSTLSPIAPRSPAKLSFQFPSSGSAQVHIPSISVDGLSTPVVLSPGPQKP
Summary of the method: as §1

GABPA = target: T3, GABPA (Homo sapiens, UniProt Q06546 1-454); details: protein: recombinant; tags: N-terminal GST; dsDNA, one strand shown
T3 sequence: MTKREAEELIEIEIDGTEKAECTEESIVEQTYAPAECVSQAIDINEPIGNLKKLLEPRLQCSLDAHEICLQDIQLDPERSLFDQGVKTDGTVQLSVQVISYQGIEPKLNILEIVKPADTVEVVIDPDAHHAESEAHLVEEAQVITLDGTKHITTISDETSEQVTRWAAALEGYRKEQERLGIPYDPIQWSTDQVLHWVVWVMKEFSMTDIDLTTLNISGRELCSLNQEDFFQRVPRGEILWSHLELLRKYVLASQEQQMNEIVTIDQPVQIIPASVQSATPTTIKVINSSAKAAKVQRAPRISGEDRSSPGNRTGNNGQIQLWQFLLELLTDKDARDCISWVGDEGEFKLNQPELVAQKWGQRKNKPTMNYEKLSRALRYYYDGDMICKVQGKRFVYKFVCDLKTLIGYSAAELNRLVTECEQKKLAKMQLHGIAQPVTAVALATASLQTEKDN
Summary of the method: as §1

ERG = target: T4, ERG (Homo sapiens, UniProt P11308 1-479); details: protein: recombinant; tags: N-terminal GST; dsDNA, one strand shown
T4 sequence: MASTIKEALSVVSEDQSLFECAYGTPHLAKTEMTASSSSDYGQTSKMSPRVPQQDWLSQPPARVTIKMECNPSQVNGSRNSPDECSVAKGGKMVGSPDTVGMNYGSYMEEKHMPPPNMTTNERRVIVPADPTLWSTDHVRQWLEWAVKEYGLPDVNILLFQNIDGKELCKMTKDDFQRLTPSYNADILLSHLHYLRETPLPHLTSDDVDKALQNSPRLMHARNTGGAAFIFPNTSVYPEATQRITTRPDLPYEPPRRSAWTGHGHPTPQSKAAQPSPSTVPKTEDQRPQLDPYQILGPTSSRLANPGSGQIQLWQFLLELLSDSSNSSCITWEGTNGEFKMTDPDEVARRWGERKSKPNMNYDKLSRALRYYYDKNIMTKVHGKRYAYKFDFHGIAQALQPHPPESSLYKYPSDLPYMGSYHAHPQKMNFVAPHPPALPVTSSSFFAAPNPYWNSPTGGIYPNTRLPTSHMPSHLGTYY
Summary of the method: as §1

ELF1 = ELF1 (Homo sapiens, UniProt P32519 1-619); details: protein: recombinant; tags: N-terminal GST; dsDNA, one strand shown
Summary of the method: as §1

EHF = target: T5, EHF (Homo sapiens, UniProt Q9NZC4 1-300); details: protein: recombinant; tags: N-terminal GST; dsDNA, one strand shown
T5 sequence: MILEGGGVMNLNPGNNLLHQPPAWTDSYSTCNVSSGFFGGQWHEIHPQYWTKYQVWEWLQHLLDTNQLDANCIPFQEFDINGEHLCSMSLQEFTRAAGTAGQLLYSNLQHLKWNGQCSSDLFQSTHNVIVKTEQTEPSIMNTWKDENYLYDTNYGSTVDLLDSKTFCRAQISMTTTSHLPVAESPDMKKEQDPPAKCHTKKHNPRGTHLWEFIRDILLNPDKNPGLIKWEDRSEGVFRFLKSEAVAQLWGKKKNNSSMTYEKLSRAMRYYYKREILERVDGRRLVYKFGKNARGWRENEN
Summary of the method: as §1

SPI1 = SPI1 (Homo sapiens, UniProt P17947 1-270); details: protein: recombinant; tags: N-terminal GST; dsDNA, one strand shown
Summary of the method: as §1

SPIB = SPIB (Homo sapiens, UniProt Q01892 1-262); details: protein: recombinant; tags: N-terminal GST; dsDNA, one strand shown
Summary of the method: as §1

ELK3 = target: T6, ELK3 (Homo sapiens, UniProt P41970 1-407); details: protein: recombinant; tags: N-terminal GST; dsDNA, one strand shown
T6 sequence: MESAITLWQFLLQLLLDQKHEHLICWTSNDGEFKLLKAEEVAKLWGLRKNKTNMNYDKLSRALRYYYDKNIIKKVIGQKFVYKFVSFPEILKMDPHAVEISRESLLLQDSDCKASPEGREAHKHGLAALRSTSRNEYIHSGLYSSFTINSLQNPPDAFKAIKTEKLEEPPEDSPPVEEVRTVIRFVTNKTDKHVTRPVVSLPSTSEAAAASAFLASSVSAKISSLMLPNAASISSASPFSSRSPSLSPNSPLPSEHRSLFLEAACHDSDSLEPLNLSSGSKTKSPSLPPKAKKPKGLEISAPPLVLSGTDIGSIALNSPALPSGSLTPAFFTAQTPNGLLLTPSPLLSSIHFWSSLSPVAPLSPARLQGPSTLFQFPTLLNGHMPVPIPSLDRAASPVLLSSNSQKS
Summary of the method: as §1

FEV = target: T7, FEV (Homo sapiens, UniProt Q99581 1-238); details: protein: recombinant; tags: N-terminal GST; dsDNA, one strand shown
T7 sequence: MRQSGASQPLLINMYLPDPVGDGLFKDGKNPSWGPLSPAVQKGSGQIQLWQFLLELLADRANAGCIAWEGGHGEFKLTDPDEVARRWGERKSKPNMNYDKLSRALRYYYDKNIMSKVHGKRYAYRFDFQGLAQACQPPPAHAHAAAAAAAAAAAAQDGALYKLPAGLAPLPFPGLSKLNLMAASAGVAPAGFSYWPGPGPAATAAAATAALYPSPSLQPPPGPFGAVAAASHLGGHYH
Summary of the method: as §1

ETV5 = ETV5 (Homo sapiens, UniProt P41161 1-510); details: protein: recombinant; tags: N-terminal GST; dsDNA, one strand shown
Summary of the method: as §1

HSF1 = HSF1 (Homo sapiens, UniProt Q00613 1-529); details: protein: recombinant; tags: N-terminal GST; chain copies: 3; dsDNA, one strand shown
Summary of the method: as §1

SPIC = target: T8, SPIC (Homo sapiens, UniProt Q8N5J4 1-248); details: protein: recombinant; tags: N-terminal GST; dsDNA, one strand shown
T8 sequence: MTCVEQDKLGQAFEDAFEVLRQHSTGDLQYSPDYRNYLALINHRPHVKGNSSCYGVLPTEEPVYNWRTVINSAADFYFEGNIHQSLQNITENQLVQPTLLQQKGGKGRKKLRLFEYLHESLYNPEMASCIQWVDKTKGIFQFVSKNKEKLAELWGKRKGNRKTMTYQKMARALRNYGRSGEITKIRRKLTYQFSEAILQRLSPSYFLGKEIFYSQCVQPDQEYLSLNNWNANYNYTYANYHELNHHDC
Summary of the method: as §1

ELF4 = ELF4 (Homo sapiens, UniProt Q99607 1-663); details: protein: recombinant; tags: N-terminal GST; dsDNA, one strand shown
Summary of the method: as §1

ELK4 = target: T9, ELK4 (Homo sapiens, UniProt P28324-2 1-405); details: protein: recombinant; tags: N-terminal GST; dsDNA, one strand shown
T9 sequence: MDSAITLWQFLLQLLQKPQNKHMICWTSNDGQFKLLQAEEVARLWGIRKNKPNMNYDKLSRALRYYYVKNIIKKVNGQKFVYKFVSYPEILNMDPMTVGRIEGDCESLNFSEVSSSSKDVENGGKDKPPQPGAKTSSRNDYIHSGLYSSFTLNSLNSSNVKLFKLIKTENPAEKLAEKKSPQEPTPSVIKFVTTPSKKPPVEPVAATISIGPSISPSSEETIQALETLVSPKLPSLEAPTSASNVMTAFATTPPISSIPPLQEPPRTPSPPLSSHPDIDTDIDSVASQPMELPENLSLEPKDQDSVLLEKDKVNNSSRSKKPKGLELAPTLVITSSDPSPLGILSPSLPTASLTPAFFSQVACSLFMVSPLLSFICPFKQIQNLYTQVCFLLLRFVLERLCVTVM
Summary of the method: as §1

ETV2 = target: T10, ETV2 (Homo sapiens, UniProt O00321 1-342); details: protein: recombinant; tags: N-terminal GST; dsDNA, one strand shown
T10 sequence: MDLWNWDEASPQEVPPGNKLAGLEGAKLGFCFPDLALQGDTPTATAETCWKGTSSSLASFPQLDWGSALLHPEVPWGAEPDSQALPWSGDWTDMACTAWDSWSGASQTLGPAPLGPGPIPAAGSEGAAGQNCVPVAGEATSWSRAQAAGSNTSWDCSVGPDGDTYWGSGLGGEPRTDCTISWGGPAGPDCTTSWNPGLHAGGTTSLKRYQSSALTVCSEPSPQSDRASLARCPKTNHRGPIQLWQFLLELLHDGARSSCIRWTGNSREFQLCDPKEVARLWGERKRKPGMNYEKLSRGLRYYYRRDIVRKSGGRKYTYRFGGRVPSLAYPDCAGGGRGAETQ
Summary of the method: as §1

ELF3 = target: T11, ELF3 (Homo sapiens, UniProt P78545 1-371); details: protein: recombinant; tags: N-terminal GST; dsDNA, one strand shown
T11 sequence: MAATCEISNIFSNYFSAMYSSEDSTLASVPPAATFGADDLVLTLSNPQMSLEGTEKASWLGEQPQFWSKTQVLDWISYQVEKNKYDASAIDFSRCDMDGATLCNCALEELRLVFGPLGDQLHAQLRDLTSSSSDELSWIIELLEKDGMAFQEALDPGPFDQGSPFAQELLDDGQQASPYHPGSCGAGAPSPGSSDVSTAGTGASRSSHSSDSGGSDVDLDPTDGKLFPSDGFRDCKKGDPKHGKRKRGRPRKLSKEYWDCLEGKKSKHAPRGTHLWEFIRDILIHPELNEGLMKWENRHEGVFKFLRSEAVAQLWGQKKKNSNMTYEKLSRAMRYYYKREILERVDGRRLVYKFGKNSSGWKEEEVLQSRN
Summary of the method: as §1

ETV1 = ETV1 (Homo sapiens, UniProt P50549 1-477); details: protein: recombinant; tags: N-terminal GST; dsDNA, one strand shown
Summary of the method: as §1

Sequence of ETV1 (P50549 whole entry): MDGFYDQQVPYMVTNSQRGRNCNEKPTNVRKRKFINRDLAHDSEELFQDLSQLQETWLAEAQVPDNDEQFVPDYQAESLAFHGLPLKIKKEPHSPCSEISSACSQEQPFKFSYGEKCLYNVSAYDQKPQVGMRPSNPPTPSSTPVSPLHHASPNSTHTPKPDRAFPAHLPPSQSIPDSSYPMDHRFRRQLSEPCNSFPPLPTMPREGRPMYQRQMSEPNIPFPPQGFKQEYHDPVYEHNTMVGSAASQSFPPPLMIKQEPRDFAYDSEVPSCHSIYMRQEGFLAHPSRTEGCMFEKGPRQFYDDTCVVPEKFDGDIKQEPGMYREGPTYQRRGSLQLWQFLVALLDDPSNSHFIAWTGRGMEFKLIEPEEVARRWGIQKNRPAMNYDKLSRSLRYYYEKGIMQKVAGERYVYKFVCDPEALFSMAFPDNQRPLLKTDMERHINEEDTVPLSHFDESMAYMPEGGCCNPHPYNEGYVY
Sequence of SPIB (Q01892 whole entry): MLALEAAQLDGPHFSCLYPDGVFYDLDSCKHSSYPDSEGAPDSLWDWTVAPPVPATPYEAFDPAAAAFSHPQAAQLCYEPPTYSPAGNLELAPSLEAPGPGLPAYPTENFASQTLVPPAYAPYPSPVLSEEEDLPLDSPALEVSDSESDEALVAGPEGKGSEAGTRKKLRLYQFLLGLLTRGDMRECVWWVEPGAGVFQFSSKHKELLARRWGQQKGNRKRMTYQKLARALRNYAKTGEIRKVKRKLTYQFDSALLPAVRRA
Sequence of HSF1 (Q00613 whole entry): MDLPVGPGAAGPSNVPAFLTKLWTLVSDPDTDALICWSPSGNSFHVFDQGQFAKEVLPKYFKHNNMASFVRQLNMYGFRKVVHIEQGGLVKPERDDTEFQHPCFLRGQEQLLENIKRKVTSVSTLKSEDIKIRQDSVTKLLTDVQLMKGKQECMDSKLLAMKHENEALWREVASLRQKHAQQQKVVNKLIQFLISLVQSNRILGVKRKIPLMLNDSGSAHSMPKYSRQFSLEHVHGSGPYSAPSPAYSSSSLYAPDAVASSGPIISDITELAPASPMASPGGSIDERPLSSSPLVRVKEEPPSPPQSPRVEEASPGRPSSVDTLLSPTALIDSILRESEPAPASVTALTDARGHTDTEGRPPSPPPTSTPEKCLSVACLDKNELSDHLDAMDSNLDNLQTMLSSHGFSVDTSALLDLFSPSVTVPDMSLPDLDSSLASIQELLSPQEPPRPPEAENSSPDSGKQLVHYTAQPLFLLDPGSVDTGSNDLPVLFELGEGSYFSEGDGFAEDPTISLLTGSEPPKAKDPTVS
Sequence of ETV5 (P41161 whole entry): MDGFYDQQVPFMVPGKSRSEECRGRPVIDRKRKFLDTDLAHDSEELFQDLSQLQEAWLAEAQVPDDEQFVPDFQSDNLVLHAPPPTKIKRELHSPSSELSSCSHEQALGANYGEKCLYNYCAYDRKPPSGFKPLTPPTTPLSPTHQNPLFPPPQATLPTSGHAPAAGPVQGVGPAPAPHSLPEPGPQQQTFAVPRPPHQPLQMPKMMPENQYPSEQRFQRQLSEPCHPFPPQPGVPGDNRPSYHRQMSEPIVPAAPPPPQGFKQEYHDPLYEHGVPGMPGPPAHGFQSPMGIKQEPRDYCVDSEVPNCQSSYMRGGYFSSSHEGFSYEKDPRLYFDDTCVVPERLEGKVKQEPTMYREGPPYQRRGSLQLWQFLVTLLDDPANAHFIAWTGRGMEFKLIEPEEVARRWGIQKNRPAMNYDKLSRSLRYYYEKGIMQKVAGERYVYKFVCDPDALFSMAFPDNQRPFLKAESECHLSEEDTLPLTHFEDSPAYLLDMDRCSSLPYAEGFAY
Sequence of ELF1 (P32519 whole entry): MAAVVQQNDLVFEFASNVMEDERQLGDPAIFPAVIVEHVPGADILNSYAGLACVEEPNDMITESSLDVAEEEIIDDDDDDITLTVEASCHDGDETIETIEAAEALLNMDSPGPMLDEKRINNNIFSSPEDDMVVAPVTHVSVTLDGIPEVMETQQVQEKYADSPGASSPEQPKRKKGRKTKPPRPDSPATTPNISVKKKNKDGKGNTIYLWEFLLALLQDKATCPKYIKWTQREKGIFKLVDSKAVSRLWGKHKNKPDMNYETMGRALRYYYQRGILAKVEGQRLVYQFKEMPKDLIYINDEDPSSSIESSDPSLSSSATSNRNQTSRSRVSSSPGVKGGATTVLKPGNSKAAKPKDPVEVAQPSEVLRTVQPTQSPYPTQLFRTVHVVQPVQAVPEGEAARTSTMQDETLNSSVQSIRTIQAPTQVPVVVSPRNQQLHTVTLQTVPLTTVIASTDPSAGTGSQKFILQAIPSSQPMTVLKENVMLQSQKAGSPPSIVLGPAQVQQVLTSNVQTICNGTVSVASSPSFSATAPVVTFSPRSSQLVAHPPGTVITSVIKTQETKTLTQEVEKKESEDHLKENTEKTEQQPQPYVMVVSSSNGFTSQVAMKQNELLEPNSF
Sequence of ELF4 (Q99607 whole entry): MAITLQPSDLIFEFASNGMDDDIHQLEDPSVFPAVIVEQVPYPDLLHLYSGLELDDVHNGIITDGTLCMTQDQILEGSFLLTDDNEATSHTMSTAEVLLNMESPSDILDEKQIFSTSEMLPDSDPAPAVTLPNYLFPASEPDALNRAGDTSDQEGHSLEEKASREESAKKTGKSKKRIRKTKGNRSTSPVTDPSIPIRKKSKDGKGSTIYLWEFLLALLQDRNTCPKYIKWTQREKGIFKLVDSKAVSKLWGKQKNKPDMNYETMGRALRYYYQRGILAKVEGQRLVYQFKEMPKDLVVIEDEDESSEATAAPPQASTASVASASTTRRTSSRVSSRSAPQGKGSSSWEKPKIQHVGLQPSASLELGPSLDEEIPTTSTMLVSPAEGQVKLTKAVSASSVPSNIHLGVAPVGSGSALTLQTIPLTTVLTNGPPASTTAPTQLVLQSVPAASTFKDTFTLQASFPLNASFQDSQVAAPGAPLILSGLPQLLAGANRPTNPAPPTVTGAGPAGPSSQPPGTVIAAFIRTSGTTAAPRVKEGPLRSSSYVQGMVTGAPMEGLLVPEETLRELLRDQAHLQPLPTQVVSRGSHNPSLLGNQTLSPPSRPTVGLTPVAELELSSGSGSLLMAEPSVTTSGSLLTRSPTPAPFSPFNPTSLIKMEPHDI

CACGAC
binding signal (FLI1): 1.27 fold enrichment (6-mer frequency, TF over GST control) | binding signal (ELK1): 1.29 fold enrichment (6-mer frequency, TF over GST control) | binding signal (GABPA): 1.33 fold enrichment (6-mer frequency, TF over GST control) | binding signal (ERG): 1.22 fold enrichment (6-mer frequency, TF over GST control) | binding signal (ELF1): 1.21 fold enrichment (6-mer frequency, TF over GST control) | binding signal (EHF): 1.28 fold enrichment (6-mer frequency, TF over GST control) | binding signal (SPI1): 1.14 fold enrichment (6-mer frequency, TF over GST control) | binding signal (SPIB): 1.23 fold enrichment (6-mer frequency, TF over GST control) | binding signal (ELK3): 1.29 fold enrichment (6-mer frequency, TF over GST control) | binding signal (FEV): 1.29 fold enrichment (6-mer frequency, TF over GST control) | binding signal (ETV5): 1.28 fold enrichment (6-mer frequency, TF over GST control) | binding signal (HSF1): 1.05 fold enrichment (6-mer frequency, TF over GST control) | binding signal (SPIC): 1.26 fold enrichment (6-mer frequency, TF over GST control) | binding signal (ELF4): 1.35 fold enrichment (6-mer frequency, TF over GST control) | binding signal (ELK4): 1.53 fold enrichment (6-mer frequency, TF over GST control) | binding signal (ETV2): 1.34 fold enrichment (6-mer frequency, TF over GST control) | binding signal (ELF3): 1.32 fold enrichment (6-mer frequency, TF over GST control) | binding signal (ETV1): 1.15 fold enrichment (6-mer frequency, TF over GST control)
